# Measured values: PubChem BioAssay (NCI)
# The panel holds about 79,000 compounds, 15% with a hit somewhere; the sample as a whole holds those more often. Unmarked numbers belong to inactive results. Active and inactive are the calls of the source. No stated cut-off is given here; in the data, active means growth inhibition above about 70%; inactive means the rest.
# Assays:
# [1] = NCI Yeast Anticancer Drug Screen. Data for the rad50 strain (AID 155);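 further: 0% = growth of vehicle-only cultures of the same strain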; settings: S. cerevisiae rad50 strain growth inhibition, hits give high values
# In short: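 Growth of the mutant yeast was measured after compound exposure and referenced to vehicle-treated cultures.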
# [2] = NCI Yeast Anticancer Drug Screen. Data for the mec2-1 strain (AID 157); settings: S. cerevisiae mec2-1 strain, hits give high values
# In short: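 Yeast mec2-1 mutant treated with compound. Readout: growth inhibition vs vehicle controls.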
# [3] = NCI Yeast Anticancer Drug Screen. Data for the sgs1 mgt1 strain (AID 161);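 further: 0% = growth of cultures given vehicle only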; settings: S. cerevisiae sgs1 mgt1 strain, hits give high values
# In short: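 Read-out: growth inhibition vs vehicle controls. Cells: mutant yeast strain deficient in DNA damage repair.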
# [4] = NCI Yeast Anticancer Drug Screen. Data for the cln2 rad14 strain (AID 165);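 further: 0% = growth equal to vehicle treated cultures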; settings: S. cerevisiae cln2 rad14 strain, hits give high values
# In short: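 cln2 rad14 yeast strain; compound exposure; growth inhibition read vs vehicle controls.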
# [5] = NCI Yeast Anticancer Drug Screen. Data for the bub3 strain (AID 167); settings: S. cerevisiae bub3 mutant strain, hits give high values
# In short: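 Whole-cell yeast assay. The mutant strain was incubated with compounds, and growth inhibition was determined by comparison with vehicle-treated cells.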
# [6] = NCI Yeast Anticancer Drug Screen. Data for the mlh1 rad18 strain (AID 175); settings: S. cerevisiae mlh1 rad18 strain growth inhibition, hits give high values
# In short: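 Yeast w/ defined DNA-repair lesions; compound exposure; growth vs vehicle controls → % inhibition.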
# [7] = at 5.0 µM (retest, dose inferred, filed as 0.5)
# [8] = at 50.0 µM (retest, dose inferred, filed as 5.0)
SMILES,"growth inhibition [1, 7]","growth inhibition [1, 8]",growth inhibition ([1]; at 50.0 µM),"growth inhibition [2, 7]","growth inhibition [2, 8]",growth inhibition ([2]; at 50.0 µM),"growth inhibition [3, 7]","growth inhibition [3, 8]",growth inhibition ([3]; at 50.0 µM),"growth inhibition [4, 7]","growth inhibition [4, 8]",growth inhibition ([4]; at 50.0 µM),"growth inhibition [5, 7]","growth inhibition [5, 8]",growth inhibition ([5]; at 50.0 µM),"growth inhibition [6, 7]","growth inhibition [6, 8]",growth inhibition ([6]; at 50.0 µM)
O=c1[nH]c2c([N+](=O)[O-])cc(Cl)cc2nc1/C=C(\O)c1ccc2ccccc2c1,-4%,95% (active),74.3% (active),7%,98% (active),72.9% (active),-8%,95% (active),90.1% (active),6%,94% (active),49.1%,-9%,97% (active),70% (active),25%,96% (active),71.5% (active)
CN(C)CCC[Si]1(C)c2ccccc2CCc2ccccc21,-6%,16%,82.8% (active),-5%,15%,40%,-5%,17%,57.4%,-2%,-5%,19.9%,-8%,6%,71.3% (active),-3%,26%,78.8% (active)
COC(=O)c1c(/C(=N/Nc2ccc([N+](=O)[O-])cc2)[N+](=O)[O-])ssc1=N,14%,37%,21.1%,0%,44%,24.9%,13%,60%,27.6%,6%,23%,27.9%,6%,40%,24.9%,15%,54%,70.9% (active)
O=[N+]([O-])/C=C/c1ccco1,59%,99% (active),99.5% (active),9%,100% (active),99.3% (active),16%,100% (active),88.8% (active),8%,99% (active),98.5% (active),3%,99% (active),98.9% (active),22%,99% (active),98.9% (active)
c1ccc(-c2cc(-c3cc(-c4ccccn4)[nH]n3)n[nH]2)nc1,5%,4%,17.2%,0%,-11%,0.75%,0%,18%,23.5%,-1%,-16%,9.05%,4%,7%,3.4%,-5%,4%,19.6%
CC(C)c1ccc(O)c(O)c(=O)c1 (tested in a mixture with another compound),99% (active),100% (active),99.5% (active),100% (active),100% (active),99.7% (active),99% (active),99% (active),99.5% (active),97% (active),99% (active),99.1% (active),99% (active),100% (active),99.3% (active),99% (active),99% (active),99.3% (active)
C/C=C(\C)[C@H](O)C(COCc1ccccc1)NS(=O)(=O)c1ccc(C)cc1 (some centres not stated),-5%,44%,30.1%,-3%,26%,98.5% (active),-7%,43%,36.8%,-2%,47%,22.6%,-3%,51%,97.5% (active),-4%,36%,58.5%
C=CCSc1nc2ccc(N3C(=O)C=CC3=O)cc2s1,59%,99% (active),94.7% (active),50%,99% (active),98% (active),51%,100% (active),97.5% (active),24%,98% (active),96.5% (active),27%,99% (active),99% (active),85% (active),97% (active),97.8% (active)
COC(=O)c1cccc2c3ccccc3c3ccccc3c12,6%,98% (active),97.1% (active),15%,98% (active),99.5% (active),8%,99% (active),99.2% (active),6%,97% (active),99.5% (active),12%,97% (active),97.8% (active),9%,99% (active),99.2% (active)
OB1c2ccccc2CCc2ccccc21,-4%,99% (active),99.3% (active),-7%,99% (active),99.5% (active),-4%,99% (active),99.5% (active),-13%,98% (active),96.6% (active),-25%,99% (active),99.2% (active),-2%,99% (active),99% (active)
OC(c1ccccc1)(c1ccccc1)C(F)(Cl)Cl,1%,10%,52.2%,0%,58%,94.8% (active),-4%,15%,64.4%,1%,17%,92.9% (active),-14%,9%,98.5% (active),-2%,37%,39.5%
NC(=S)N/N=C/c1cn(CCCl)c2ccccc12,7%,30%,57.5%,-49%,49%,19.8%,-17%,63%,62.9%,2%,59%,42.9%,-11%,56%,24.1%,-32%,35%,45.9%
ClC(Cl)(Cl)C1OCOC(C(Cl)(Cl)Cl)O1 (configuration not stated),20%,98% (active),99.2% (active),17%,99% (active),99.2% (active),11%,99% (active),99.3% (active),24%,99% (active),99.3% (active),3%,98% (active),99.3% (active),33%,99% (active),99.3% (active)
CCCCCN(CCCCC)CC(C)(C)C(O)c1ccc(OC)c2ccccc12 (configuration not stated),-2%,42%,51.9%,-4%,18%,47.6%,1%,81% (active),52.5%,-4%,27%,86.9% (active),0%,64%,33.2%,-2%,57%,77.3% (active)
O=C(Nc1ccc(/C=C/c2ccc(NC(=O)c3cc(S(=O)(=O)O)c4cccnc4c3O)cc2S(=O)(=O)O)c(S(=O)(=O)O)c1)c1cc(S(=O)(=O)O)c2cccnc2c1O,19%,97% (active),94.4% (active),26%,97% (active),88.7% (active),34%,97% (active),93.8% (active),9%,95% (active),90.2% (active),13%,98% (active),95.9% (active),41%,97% (active),91.3% (active)
CCCCCCCCCCCCCCSC(=N)N,99% (active),95% (active),66.3%,65%,97% (active),98.5% (active),100% (active),95% (active),45.5%,41%,95% (active),54.5%,100% (active),96% (active),98.7% (active),95% (active),96% (active),97.7% (active)
O=C(Nc1ccc(Cl)cc1)Nc1nnc2nc(C(C(=O)c3ccc(F)cc3)c3nc4nnc(NC(=O)Nc5ccc(Cl)cc5)n4[nH]c3=O)c(=O)[nH]n12,-11%,32%,99.5% (active),-19%,56%,99.5% (active),4%,33%,99.5% (active),-38%,36%,99.2% (active),-26%,48%,99% (active),-10%,64%,99.5% (active)
O=C1C=CC(=O)C2C3C=CC(CC3)C12 (configuration not stated),8%,29%,47.1%,20%,36%,43.6%,10%,36%,70.1% (active),14%,43%,78.2% (active),0%,23%,92.5% (active),11%,39%,84.6% (active)
Cc1ccccc1N=Nc1ccccc1,21%,98% (active),99.4% (active),17%,99% (active),99.4% (active),22%,99% (active),99.5% (active),12%,98% (active),99.3% (active),48%,98% (active),99.3% (active),39%,98% (active),99.4% (active)
